# Source: PubChem BioAssay (NCATS)
# Records with an inconclusive call do not appear. A call without a number means that no potency is given here. The source made the active and inactive calls. Unless noted, calls follow the shape of the dose curve; as a rule, active = well fitted curve in the direction sought with a large enough effect; inconclusive = small, poorly fitted or top-dose-only effect, or another doubt; inactive = no such curve, though single readings can be large; an effect the other way counts as inactive or inconclusive.
# What was measured:
# [1] = qHTS for Inhibitors of Plasmodium falciparum (DD2) proliferation (AID 504314); also: potency is read from the fitted curve at half-maximal effect;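 as to activity, negative = inhibition: parasite DNA measured by SYBR Green fluorescence after red cell lysis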
# In short: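 Erythrocytes infected with P. falciparum Dd2 (0.3% parasitemia, 2.5% hematocrit) exposed to compound 72 h at 37C, 5% CO2. Parasite DNA quantified by SYBR Green fluorescence after saponin/Triton lysis overnight; normalized to 0.29 uM artemisinin and DMSO.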
# [2] = qHTS for Inhibitors of Plasmodium falciparum (GB4) proliferation (AID 504315); also: nearly all actives have a fitted effect of over 50% in size; also: potency is read from the fitted curve at half-maximal effect
# In short: (§1)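 Erythrocytes infected with P. falciparum line (0.3% parasitemia, 2.5% hematocrit final) incubated with compounds 72 h at 37 °C, 5% CO2; SYBR Green lysis buffer added, fluorescence read next day. Normalized to 0.29 uM artemisinin and DMSO.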
# [3] = qHTS for Inhibitors of Plasmodium falciparum (7G8) proliferation (AID 504316); also: nearly all actives have a fitted effect of over 65% in size; also: potency is read from the fitted curve at half-maximal effect
# In short: as §1
# [4] = qHTS for Inhibitors of Plasmodium falciparum (HB3) proliferation (AID 504318); also: nearly all actives have a fitted effect of over 60% in size; also: potency is read from the fitted curve at half-maximal effect
# In short: as §1
# [5] = qHTS for Inhibitors of Plasmodium falciparum (CP250) proliferation (AID 504320); also: potency is read from the fitted curve at half-maximal effect
# In short: as §1
# [6] = molecular target: Atrial natriuretic peptide receptor 1 (Homo sapiens) (UniProt P16066); assay: Natriuretic polypeptide receptor (hNpr1) antagonism - Pilot CMLD screen (AID 1347052; calls by dose curve;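 also: HEK293 cells with hNpr1 stimulated by hNppA peptide at 0.1 nM; cGMP level read as GloSensor luciferase luminescence after agonist stimulation; series mostly up to about 9.2 µM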)
# Sequence of Atrial natriuretic peptide receptor 1 (Homo sapiens) (P16066 whole entry, looked up): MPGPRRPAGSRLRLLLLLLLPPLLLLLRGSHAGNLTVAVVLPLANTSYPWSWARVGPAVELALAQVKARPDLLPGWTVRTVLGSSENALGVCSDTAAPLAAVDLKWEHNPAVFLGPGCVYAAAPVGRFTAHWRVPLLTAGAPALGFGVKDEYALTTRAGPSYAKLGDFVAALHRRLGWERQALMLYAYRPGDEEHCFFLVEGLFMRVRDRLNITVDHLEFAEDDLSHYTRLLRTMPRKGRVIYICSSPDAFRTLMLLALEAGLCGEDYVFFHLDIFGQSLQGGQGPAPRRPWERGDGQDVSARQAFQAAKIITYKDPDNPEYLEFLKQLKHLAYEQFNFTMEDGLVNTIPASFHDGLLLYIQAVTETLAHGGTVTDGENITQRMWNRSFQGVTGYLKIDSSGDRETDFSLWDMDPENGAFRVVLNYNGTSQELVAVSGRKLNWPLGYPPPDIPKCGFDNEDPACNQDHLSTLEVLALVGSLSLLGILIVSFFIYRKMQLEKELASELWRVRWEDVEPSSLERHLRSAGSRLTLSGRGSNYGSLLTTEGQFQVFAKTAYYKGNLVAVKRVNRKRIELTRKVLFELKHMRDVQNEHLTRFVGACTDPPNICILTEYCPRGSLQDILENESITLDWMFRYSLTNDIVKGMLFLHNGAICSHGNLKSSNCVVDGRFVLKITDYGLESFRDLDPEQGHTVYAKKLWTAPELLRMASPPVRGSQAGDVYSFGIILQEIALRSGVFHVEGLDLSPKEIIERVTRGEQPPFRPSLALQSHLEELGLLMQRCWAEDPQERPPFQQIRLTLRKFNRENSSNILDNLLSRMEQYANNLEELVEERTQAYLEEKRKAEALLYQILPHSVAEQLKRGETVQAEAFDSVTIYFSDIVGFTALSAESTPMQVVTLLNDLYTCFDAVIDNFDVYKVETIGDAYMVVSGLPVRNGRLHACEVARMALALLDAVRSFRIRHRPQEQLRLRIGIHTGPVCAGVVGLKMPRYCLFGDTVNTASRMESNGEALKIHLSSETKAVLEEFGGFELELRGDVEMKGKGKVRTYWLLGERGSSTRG
Compound,Potency [1],Potency [2],Potency [3],Potency [4],Potency [5],Potency [6],"activity, negative = inhibition [1]"
Cc1ccc(O[C@@H]2[C@H](O)CO[C@H]2C=CC#Cc2ccc(C(C)(C)C)cc2)cc1,inactive,inactive,inactive,inactive,inactive,inactive,–
COCCN1C(=NCC(C)C)NC(c2ccccc2)C(C(=O)OC)=C1C (stereo not given),inactive,inactive,inactive,inactive,inactive,inactive,–
CCC(=O)OC1(C)C(=O)C=C2C=C(c3ccsc3)OC=C2C1=O (stereo not given),inactive,inactive,inactive,inactive,inactive,inactive,–
CC(=O)[C@H]1[C@H](CCc2ccccc2)NC(=O)N(Cc2ccccc2)[C@@H]1C,inactive,inactive,inactive,inactive,inactive,inactive,–
CCN1C(=O)NC(c2cccs2)C(C(=O)OC)=C1C (stereo not given),inactive,inactive,inactive,inactive,inactive,inactive,–
CO[C@@H]1c2cc(F)ccc2C(=CCCOC(=O)CC=Cc2ccccc2)[C@H]1C,inactive,inactive,inactive,inactive,inactive,inactive,–
CC(C)CON=C1C[C@@H](O)[C@@H](O)[C@@H]2[C@H]3C(=O)N(C[C@@H]4CCCO4)C(=O)[C@@H]3CC[C@@H]12,inactive,inactive,inactive,inactive,inactive,inactive,–
C=CCOC(=O)NC(c1ccc(F)c(F)c1)C(C(C)=O)C(=O)OC (stereo not given),inactive,inactive,inactive,inactive,inactive,inactive,–
COc1cc(C(NC(=O)C(F)(F)F)c2cc3ccccc3o2)cc(OC)c1OC (stereo not given),inactive,inactive,inactive,inactive,inactive,inactive,–
O=C1OC2(CCCCC2)CC2=C1[C@H]1O[C@](c3ccsc3)(Cc3c1ccc1ccccc31)O2,inactive,inactive,inactive,inactive,inactive,inactive,–
COC(=O)CCC(=O)OC1(C)C(=O)C=C2C=C(C3CC3)N(Cc3ccco3)C=C2C1=O (stereo not given),–,inactive,inactive,inactive,inactive,inactive,0.997% [at 1.12 µM] (inactive)
COc1cc2c(cc1OC)[C@@H]1O[C@](CCCCN3C(=O)c4ccccc4C3=O)(C2)OC2=C1C(=O)CC(C)(C)C2,0.753 µM (active),0.757 µM (active),0.301 µM (active),0.478 µM (active),1.51 µM (active),inactive,–
COc1ccc(OC)c(-c2ccccc2C=NNS(=O)(=O)c2ccc(C)cc2)c1,inactive,inactive,inactive,inactive,inactive,inactive,–
O=C(NN=C1C[C@@H](O)[C@H](O)[C@H]2[C@@H]3C(=O)N(C4CCCCC4)C(=O)[C@@H]3CC[C@H]12)OCc1ccccc1,inactive,inactive,inactive,inactive,inactive,inactive,–
C=CCOC(=O)C(C(C)=O)[C@@H](NC(=O)OC)c1cccc(F)c1 (stereo not given in full),inactive,inactive,inactive,inactive,inactive,inactive,–
COCCN1C(=O)N[C@@H](CCc2ccccc2)[C@@H](C(=O)OC)[C@H]1C,inactive,inactive,inactive,inactive,inactive,inactive,–
CCCCC1=CC2=CC(=O)C(C)(O)C(=O)C2=CO1 (stereo not given),inactive,inactive,inactive,inactive,inactive,inactive,–
CCN1C(=NCCc2ccc(Br)cc2)N[C@@H](c2ccccc2)[C@H](C(=O)OC)[C@H]1C,inactive,inactive,inactive,inactive,inactive,inactive,–
CC1=CC[C@@H](C)O[C@@]2(C1)C(=O)N(Cc1ccc(Br)cc1)c1ccccc12,inactive,inactive,inactive,inactive,inactive,inactive,–
COc1cccc([C@H]2Oc3ccc(OC)cc3C(=NOC[C@@H](C)[C@H](OCc3ccccc3)C(C)C)[C@H]2O)c1,inactive,inactive,inactive,inactive,inactive,inactive,–
COC(=O)CC1c2ccccc2C=C(C2CC2)N1C(=O)OC (stereo not given),inactive,inactive,inactive,inactive,inactive,inactive,–
CCCCc1nc2c(c3c1C[C@H](C)OC3)CN(S(=O)(=O)c1ccc(NC(C)=O)cc1)CC2,inactive,inactive,inactive,inactive,inactive,inactive,–
O=C(C=Cc1ccc2c(c1)OCO2)c1ccc(F)cc1,inactive,inactive,inactive,inactive,inactive,inactive,–
COc1ccc(OC[C@@H]2CC3[C@@H](CC[C@@H](C)[C@H]3c3ccc(Br)cc3)C(=O)O2)cc1 (stereo not given in full),inactive,inactive,inactive,inactive,inactive,inactive,–
CC[C@H](C)[C@@H](NC(=O)O[C@H]1C(=O)c2ccc(OC)cc2O[C@@H]1c1ccc2c(c1)OCO2)C(=O)OC,inactive,inactive,inactive,inactive,inactive,inactive,–
